This note sets out measurements from PubChem BioAssay (NCI).

This is part of a sample that, as a whole, favours compounds with a hit. Of some 83,000 tested, about 20% had one in any assay.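 The test compound was applied at a single concentration to cells in 96-well plates for 48 hours, and percent growth was recorded.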 The source made the active and inactive calls. The calls were made as follows: active = growth percent below 10; inactive = the rest.

This assay concerns LOX IMVI melanoma. Briefly: NCI-60 one-dose screen, 48 h (100 = growth as untreated, 0 = no growth, -100 = all killed). As to conditions: 10 µM.
For `COc1cc2c3c(n(CCCNC(C)C)c(=O)c2cc1OC)-c1nc2c(cc1C3=O)OCO2`, the growth is -97.3% (active).

Take `COc1ccc2cc([C@H](C)C(=O)NCc3ccccc3)ccc2c1`: the growth was 43% (inactive).

With `O=C(Cn1nc(-c2ccccc2)ccc1=O)NNC(=S)NC1CCCCC1`, the growth was 99% (inactive).

Consider `CN1CCCN(Cc2ccc(C(=O)Nc3cccc(Nc4ccc5cc(O)ccc5n4)c3)cc2C(F)(F)F)CC1`, for which the growth was -100% (active).

Consider `O=C1Nc2cc(Cl)ccc2/C1=C/c1cccc(OCc2ccccc2)c1`, for which the growth was -82.6% (active).

For the compound `C/C(=C\CC/C=C(\C)CC/C=C(\C)CC[C@@H](O)C(C)(C)O)CC/C=C(\C)CC[C@@H](O)C(C)(C)O`, the growth is 28.7% (inactive).

On to `O=C(c1ccc([N+](=O)[O-])c([N+](=O)[O-])c1O)n1[nH]c(=O)c2ccccc2c1=O`, for which the growth was 56.6% (inactive).

Consider `O=C(O)CCCCCCCCCCN1C(=O)/C(=C/c2cnc(-c3ccc(Cl)cc3)s2)SC1=S`, for which the growth was 5.11% (active).

As to `O=C1Nc2ccc(F)cc2/C1=C/c1cccc(OCc2ccccc2)c1`, the growth is -79.5% (active).

Take `COc1ccc(-c2nc(S(=O)(=O)c3ccccc3)c(S(C)(=O)=O)o2)cc1`: the growth was -85.3% (active).

With `COc1ccc(C(=O)NC(=S)N2CCN(c3ncnc4c3cnn4-c3ccccc3)CC2)cc1`, the growth is 62.3% (inactive).

As to `C=CC(=O)Nc1nc(-c2cccc(NS(=O)(=O)c3cccc4c(N(C)C)cccc34)c2)cs1`, the growth was -95.2% (active).

Take `Cc1cc(=O)oc2cc(OCCCCOc3ccc(/C=C/C(=O)Nc4cccc(Cl)c4)cc3)ccc12`: the growth is 64.4% (inactive).
